Measurements published in the supplement of paper PMC11732987, “Enantioselective OTUD7B fragment discovery through chemoproteomics screening and high-throughput optimisation” (Communications Chemistry, 2025).

Assays:
Test in all cases: log2 ratio of Biotin-Ahx-Ub-VS probe labelling (fragment/DMSO); higher = less target engagement (more negative = stronger competition), active = hit call of the paper (q ≤ 0.05, log2 ratio ≤ -1)
Conditions in all cases: compound concentration: 200 uM; treatment time: 3 h
OTUD6B = target: T1, OTUD6B (UniProt Q8N6M0)
T1 sequence (whole entry): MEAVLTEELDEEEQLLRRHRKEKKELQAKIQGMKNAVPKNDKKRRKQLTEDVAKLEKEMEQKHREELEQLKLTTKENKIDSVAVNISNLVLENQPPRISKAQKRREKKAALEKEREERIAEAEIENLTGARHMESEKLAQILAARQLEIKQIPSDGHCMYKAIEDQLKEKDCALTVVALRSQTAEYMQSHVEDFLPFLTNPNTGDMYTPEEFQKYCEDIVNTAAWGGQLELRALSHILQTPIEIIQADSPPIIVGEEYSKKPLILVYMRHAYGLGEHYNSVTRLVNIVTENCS
Procedure, shortened: (§1)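 HEK293T lysate (495 µg per sample, in Tris/CHAPS/IGEPAL buffer with protease inhibitors) was exposed in triplicate for 3 h to fragment at 200 µM or to vehicle, then to Biotin-Ahx-Ub-VS at 0.5 µM final for 1 h. Labelled DUBs were enriched on NeutrAvidin, digested with LysC and trypsin, and analysed by diaPASEF LC-MS/MS. Spectronaut label-free quantities were normalised to the global median, and values are average log2 ratios of fragment over vehicle from an unpaired t-test. Only proteins with ≥2 unique peptides were used.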

OTUD7B = target: T2, OTUD7B (UniProt Q6GQQ9)
T2 sequence (whole entry): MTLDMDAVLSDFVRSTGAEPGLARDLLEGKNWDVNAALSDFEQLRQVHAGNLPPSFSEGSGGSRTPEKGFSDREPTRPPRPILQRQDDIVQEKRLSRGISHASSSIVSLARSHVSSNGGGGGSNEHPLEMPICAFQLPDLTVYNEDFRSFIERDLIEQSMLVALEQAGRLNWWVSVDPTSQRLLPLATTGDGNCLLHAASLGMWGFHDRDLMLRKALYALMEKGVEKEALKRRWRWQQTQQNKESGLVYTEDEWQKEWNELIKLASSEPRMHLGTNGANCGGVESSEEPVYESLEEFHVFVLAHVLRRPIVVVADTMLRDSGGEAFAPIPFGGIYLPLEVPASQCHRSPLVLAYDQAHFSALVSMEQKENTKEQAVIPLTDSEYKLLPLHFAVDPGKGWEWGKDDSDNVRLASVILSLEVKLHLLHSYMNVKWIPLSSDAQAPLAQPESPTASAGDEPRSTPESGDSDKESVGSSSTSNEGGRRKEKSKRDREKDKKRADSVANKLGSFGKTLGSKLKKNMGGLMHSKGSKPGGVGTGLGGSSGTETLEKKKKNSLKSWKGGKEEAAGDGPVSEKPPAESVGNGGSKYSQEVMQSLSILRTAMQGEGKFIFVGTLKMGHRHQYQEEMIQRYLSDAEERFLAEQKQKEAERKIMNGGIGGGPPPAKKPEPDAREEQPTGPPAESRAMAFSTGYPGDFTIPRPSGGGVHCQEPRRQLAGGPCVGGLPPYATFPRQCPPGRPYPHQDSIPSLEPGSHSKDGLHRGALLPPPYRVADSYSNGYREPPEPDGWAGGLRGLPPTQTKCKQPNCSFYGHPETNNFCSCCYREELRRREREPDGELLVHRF
Procedure, shortened: as §1

PRPF8 = PRPF8 (UniProt Q6P2Q9)
Procedure, shortened: as §1

PSMD7 = target: T3, PSMD7 (UniProt P51665)
T3 sequence (whole entry): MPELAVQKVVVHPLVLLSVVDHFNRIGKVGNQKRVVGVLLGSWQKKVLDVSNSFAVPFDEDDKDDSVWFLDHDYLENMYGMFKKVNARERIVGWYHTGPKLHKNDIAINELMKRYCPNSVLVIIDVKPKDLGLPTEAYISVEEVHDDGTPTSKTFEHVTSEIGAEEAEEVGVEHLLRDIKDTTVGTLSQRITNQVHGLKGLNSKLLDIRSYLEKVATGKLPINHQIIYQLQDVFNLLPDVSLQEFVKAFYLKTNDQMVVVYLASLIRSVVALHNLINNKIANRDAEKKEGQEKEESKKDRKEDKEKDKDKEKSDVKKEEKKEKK
Procedure, shortened: as §1

UCHL1 = UCHL1 (UniProt P09936)
Chain of UCHL1 (P09936 whole entry, looked up): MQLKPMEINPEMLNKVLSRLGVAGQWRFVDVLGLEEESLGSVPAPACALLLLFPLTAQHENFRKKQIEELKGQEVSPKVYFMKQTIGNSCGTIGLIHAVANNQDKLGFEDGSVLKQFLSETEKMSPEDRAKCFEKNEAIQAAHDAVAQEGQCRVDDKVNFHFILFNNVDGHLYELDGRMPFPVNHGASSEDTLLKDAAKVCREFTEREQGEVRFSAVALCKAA
Procedure, shortened: as §1

UCHL3 = target: T4, UCHL3 (UniProt P15374)
T4 sequence (whole entry): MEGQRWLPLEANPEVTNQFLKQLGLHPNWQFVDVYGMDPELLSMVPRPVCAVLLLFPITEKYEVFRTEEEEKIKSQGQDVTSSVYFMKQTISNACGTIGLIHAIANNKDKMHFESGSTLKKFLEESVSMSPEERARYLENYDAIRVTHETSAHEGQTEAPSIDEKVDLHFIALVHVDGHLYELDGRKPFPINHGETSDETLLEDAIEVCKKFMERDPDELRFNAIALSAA
Procedure, shortened: as §1

UCHL5 = target: T5, UCHL5 (UniProt Q9Y5K5)
T5 sequence (whole entry): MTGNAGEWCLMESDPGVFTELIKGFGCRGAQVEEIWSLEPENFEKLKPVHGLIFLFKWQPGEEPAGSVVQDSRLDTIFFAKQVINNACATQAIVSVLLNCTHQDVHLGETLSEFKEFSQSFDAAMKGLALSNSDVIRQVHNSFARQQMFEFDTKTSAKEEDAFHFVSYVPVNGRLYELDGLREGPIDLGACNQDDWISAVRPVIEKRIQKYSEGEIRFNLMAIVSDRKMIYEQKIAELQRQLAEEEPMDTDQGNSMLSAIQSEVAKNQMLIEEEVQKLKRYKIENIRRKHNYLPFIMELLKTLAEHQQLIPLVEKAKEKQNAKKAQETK
Procedure, shortened: as §1

USP10 = USP10 (UniProt Q14694)
Chain of USP10 (Q14694 whole entry): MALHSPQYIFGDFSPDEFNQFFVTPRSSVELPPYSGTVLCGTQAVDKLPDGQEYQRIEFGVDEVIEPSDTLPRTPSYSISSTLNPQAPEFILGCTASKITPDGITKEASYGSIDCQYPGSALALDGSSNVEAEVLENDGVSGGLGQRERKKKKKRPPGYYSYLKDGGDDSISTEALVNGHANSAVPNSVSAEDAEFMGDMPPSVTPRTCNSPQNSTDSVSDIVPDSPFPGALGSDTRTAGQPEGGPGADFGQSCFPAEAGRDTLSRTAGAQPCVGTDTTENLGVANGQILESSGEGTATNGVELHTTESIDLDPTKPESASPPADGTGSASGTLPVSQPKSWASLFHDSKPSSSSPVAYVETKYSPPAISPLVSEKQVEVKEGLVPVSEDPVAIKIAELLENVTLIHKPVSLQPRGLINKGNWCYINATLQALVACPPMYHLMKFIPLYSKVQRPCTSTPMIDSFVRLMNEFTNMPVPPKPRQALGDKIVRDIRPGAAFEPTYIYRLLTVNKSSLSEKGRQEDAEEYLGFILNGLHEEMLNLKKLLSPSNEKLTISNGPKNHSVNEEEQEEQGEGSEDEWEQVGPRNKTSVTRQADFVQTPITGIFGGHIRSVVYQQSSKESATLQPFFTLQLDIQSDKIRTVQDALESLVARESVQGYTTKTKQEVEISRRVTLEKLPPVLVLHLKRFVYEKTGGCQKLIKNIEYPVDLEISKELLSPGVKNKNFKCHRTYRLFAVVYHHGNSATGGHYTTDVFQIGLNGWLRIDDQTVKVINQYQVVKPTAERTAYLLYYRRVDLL
Procedure, shortened: as §1

USP15 = target: T6, USP15 (UniProt Q9Y4E8)
T6 sequence (whole entry): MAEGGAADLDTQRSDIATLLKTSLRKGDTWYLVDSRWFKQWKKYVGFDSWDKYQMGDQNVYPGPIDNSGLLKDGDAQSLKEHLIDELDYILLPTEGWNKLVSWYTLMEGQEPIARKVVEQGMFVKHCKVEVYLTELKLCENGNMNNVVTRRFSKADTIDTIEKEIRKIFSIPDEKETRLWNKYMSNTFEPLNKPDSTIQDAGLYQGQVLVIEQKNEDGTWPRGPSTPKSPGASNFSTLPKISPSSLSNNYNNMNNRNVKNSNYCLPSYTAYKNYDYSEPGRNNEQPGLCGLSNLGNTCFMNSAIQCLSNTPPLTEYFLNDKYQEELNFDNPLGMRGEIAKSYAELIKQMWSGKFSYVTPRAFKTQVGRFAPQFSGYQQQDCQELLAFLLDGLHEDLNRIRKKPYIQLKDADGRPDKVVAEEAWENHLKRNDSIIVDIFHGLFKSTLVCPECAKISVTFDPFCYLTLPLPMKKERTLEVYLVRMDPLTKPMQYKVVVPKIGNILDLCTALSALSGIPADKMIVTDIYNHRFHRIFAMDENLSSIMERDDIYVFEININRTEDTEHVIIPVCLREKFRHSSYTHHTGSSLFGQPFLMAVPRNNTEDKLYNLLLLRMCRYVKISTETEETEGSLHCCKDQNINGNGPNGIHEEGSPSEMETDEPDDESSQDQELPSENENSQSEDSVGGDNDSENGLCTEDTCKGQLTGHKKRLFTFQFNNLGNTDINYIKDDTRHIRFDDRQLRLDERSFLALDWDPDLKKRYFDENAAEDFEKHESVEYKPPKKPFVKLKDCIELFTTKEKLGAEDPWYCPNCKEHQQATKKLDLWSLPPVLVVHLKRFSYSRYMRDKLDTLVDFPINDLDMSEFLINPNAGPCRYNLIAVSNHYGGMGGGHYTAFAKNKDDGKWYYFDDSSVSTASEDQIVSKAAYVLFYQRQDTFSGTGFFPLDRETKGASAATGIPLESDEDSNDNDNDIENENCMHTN
Procedure, shortened: as §1

USP16 = USP16 (UniProt Q9Y5T5)
Chain of USP16 (Q9Y5T5 whole entry, looked up): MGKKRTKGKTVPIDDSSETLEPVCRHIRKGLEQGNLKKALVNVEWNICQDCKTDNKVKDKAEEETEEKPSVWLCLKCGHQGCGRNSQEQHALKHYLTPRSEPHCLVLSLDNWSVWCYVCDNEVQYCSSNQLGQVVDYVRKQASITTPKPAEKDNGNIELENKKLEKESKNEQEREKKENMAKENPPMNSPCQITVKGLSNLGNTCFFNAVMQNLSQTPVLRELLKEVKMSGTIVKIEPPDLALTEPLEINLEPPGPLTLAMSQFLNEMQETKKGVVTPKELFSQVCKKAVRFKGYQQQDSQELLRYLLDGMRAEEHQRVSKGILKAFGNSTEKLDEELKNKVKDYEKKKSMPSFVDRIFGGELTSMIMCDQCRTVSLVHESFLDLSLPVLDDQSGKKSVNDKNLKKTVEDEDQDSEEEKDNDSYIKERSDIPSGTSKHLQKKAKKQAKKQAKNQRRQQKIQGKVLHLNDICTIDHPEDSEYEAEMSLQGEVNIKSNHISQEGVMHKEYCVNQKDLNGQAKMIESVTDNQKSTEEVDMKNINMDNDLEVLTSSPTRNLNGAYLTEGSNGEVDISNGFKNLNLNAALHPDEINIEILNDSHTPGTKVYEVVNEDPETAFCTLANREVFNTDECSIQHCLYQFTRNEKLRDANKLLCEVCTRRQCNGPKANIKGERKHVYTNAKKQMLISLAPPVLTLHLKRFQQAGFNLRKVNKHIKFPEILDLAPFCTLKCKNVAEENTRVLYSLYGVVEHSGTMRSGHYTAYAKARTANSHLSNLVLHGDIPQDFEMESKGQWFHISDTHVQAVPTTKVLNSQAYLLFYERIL
Procedure, shortened: as §1

Measured: log2 ratio of Biotin-Ahx-Ub-VS probe labelling

COc1cc(Cl)c(C)cc1NC(=O)CCl
inactive: OTUD6B -0.418 | OTUD7B -0.345 | PRPF8 -0.193 | PSMD7 -0.352 | UCHL3 0.146 | UCHL5 -0.348 | USP10 -0.183 | USP15 -0.24 | USP16 -0.634
active: UCHL1 -1.57
